GLS inhibitor: qHTS for Inhibitors of Glutaminase (GLS); GLS enzymatic activity, qHTS titration; AID 624170, 2012; Potency, µM (series often up to 45.5 µM), without a hit: at the top dose activity change, negative = inhibition, usual class: inhibitors; Glutaminase kidney isoform, mitochondrial (Homo sapiens), O94925; 0.21% of 410,000 active; also: % is scaled to controls: 0 for no effect and ±100 for the full control effect
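Assay buffer: 45 mM KH2PO4 pH 8.2, 0.02% Tween-20. hKGA acts on L-glutamine (1 mM solution added); product glutamate is reported by an oxidase/peroxidase Amplex Red coupling, with fluorescence taken at baseline and 30 min.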
PINK1 expr mod: A Quantitative High throughput Screen to Identify Chemical Modulators of PINK1 Expression | PINK1 immunofluorescence, high-content cytometry, 24 h | 0.2% of 410,000 active | Potency, µM (doses to about 76.6 µM), for inactives: at the top dose activation (PINK1 increase), most hits filed as activators; active = well fitted activation curve with a large enough effect; inconclusive = small, poorly fitted or top-dose-only effect; cell line not stated here; also: % of control where 0% means no effect; nearly all actives have a fitted effect of over 65% in size
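Compound titrations (5 concentrations, 24 h) on a stable cell line; DMSO and CCCP controls. Endpoint: fixed-cell PINK1 immunofluorescence with mitochondrial, cell and nuclear markers, scanned by microplate cytometer.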
Vif-A3G inh: qHTS for Inhibitors of Vif-A3G Interactions: qHTS; DNA dC->dU-editing enzyme APOBEC-3G (Homo sapiens), Q9HC16; HeLa A3G-eYFP + Vif (tagged APOBEC3G with the HIV-1 protein that degrades it), YFP fluorescence, overnight; Potency, µM (doses to about 46.1 µM), for inactives: at the highest dose activity, negative = active, most hits filed as inhibitors; 0.076% of 410,000 active; also: % is scaled to controls: 0 for no effect and ±100 for the full control effect; nearly all actives have a fitted effect of over 60% in size
Target sequence (Q9HC16 whole entry, looked up): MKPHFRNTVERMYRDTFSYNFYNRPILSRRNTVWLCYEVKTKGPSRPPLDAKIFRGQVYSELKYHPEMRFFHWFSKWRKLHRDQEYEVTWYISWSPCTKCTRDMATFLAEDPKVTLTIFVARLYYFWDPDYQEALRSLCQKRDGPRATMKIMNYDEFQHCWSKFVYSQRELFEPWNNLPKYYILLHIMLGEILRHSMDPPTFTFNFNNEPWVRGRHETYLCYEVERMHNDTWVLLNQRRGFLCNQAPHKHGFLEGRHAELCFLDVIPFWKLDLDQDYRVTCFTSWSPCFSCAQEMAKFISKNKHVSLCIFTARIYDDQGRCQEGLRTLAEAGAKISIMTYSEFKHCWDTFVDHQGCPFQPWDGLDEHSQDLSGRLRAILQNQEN
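Read-out is eYFP fluorescence (Ex 488/Em 500-530) from Vif-expressing HeLa A3G-eYFP cells; more signal means A3G escaped Vif-mediated degradation. Cells plated overnight, compound pinned in, incubated overnight at 37 deg C.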
Vif-A3F inh: qHTS for Inhibitors of Vif-A3F Interactions: qHTS; HeLa A3F-eYFP + Vif (tagged APOBEC3F with the HIV-1 protein that degrades it), YFP fluorescence increase; Potency, µM (doses to about 46.1 µM), without a hit: at the highest dose activity, negative = active; 0.2% of 390,000 active; AID 602313, 2012; also: % of control where 0% means no effect; nearly all actives have a fitted effect of over 65% in size
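HeLa cells stably expressing A3F-eYFP plus Vif, plated and incubated overnight at 37 deg C, then exposed to compounds overnight at 37 deg C. Blocked degradation read as raised yellow fluorescence (Ex 488/Em 500-530).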
Epigenetic derep: Quantitative High-Throughput Screen for Regulators of Epigenetic Control. murine LDR cells, GFP reporter derepression, 30 h. Potency, µM (doses to about 53.9 µM), inactives show at the top dose GFP activation, most hits filed as activators. 0.2% of 280,000 active; also: % of control where 0% means no effect; nearly all actives have a fitted effect of over 60% in size
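In this reporter-derepression format, murine cells bearing a silenced integrated CMV-GFP locus incubate with test compound (30 h, 37 C), then are washed and imaged; fluorescent objects of 20–120 um count as induced cells.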
An asterisk follows results filed as active; ? = inconclusive; . = not tested or not shown; [ ] = remark or other dose. In the library only some 0.7% were active in any assay of this set; here they are far more common. Unless noted, calls follow the shape of the dose curve; as a rule, active = well fitted curve in the direction sought with a large enough effect; inconclusive = small, poorly fitted or top-dose-only effect, or another doubt; inactive = no such curve, though single readings can be large; an effect the other way counts as inactive or inconclusive. Potency is read from the fitted curve at half-maximal effect.

SMILES | GLS inhibitor | PINK1 expr mod | Vif-A3G inh | Vif-A3F inh | Epigenetic derep
COc1cc(/C=C2\CCC/C(=C\c3ccc(O)c(OC)c3)C2=O)ccc1O | 12% | -1% | ? | ? | .
COc1cc2c(ccc3cc(OC)c(OC)c(O)c32)cc1O | 7.9µM* | -1% | -4% | 4% | 1%
O=c1[nH]c2cc(Br)cnc2nc1/C=C(\O)c1ccc(F)cc1 | -2% | . | -9% | 10µM* | ?
Nc1nc(N)c2c(n1)CN(Cc1ccc(Cl)cc1)C2 | 11µM* | -1% | -8% | -16% | .
COC(=O)c1c(OCc2ccccn2)cc(=O)n2c1CCN(Cc1ccc3nsnc3c1)CC2 | . | 2% | . | . | .
COc1cc2sc3cc(NCCCN4CCOCC4)ccc3c(=O)c2cc1OC | -1% | -1% | 9% | -12% | .
Cc1cccc(C(=O)NCCC(=O)N2CCc3ccccc3C2)c1 | -3% | 2% | 0% | -4% | .
CC(NC(=O)c1ccc(Nc2nc3ccccc3n3nnnc23)cc1)c1ccccc1 (stereo not drawn) | -5% | 2% | ? | 7.1µM* | ?
N#C/C(=C/c1ccc(N2CCCCCC2)o1)c1cccc(F)c1 | 8% | 8.9µM* | ? | 5µM* | ?
Cc1ccc(NC(=O)C(=O)NCC(c2cccnc2)N2CCc3ccccc3C2)cc1 (stereo not drawn) | 18% | 0% | 5% | -11% | 22µM*
Cn1c(N/N=C/c2cc3ccccc3nc2Cl)nc2ccccc21 | -6% | 35µM* | 11µM* | 22µM* | ?
COc1ccc(/C(C)=N/Nc2nc(C)cc(-c3ccccc3)n2)cc1 | 0% | 4% | -1% | 7% | .
COc1ccc2nc(N3CCCC3)c(C#N)cc2c1 | -8% | 8% | -14% | 11µM* | 1%
O=C(C(Cc1ccccc1)n1cccc1)N1CCN(c2ccccc2)CC1 (stereo not drawn) | 3% | 2% | 1% | -2% | -1%
O=C(NCC1(N2CCOCC2)CCCCCC1)c1cnn(-c2nccc(-c3ccco3)n2)c1C1CC1 | . | 1% | . | . | .
CCN(CC)c1ccc2cc(C(N)=O)c(=O)oc2c1 | -13% | . | -6% | -13% | ?
COc1ccccc1NC(=S)N(C(C)C)C(C)c1ccccn1 (stereo not drawn) | 23% | 3% | 0% | -4% | 0%
COc1ccccc1C1CN(Cc2cccc(OCCO)c2)Cc2ccccc2O1 (stereo not drawn) | . | 0% | . | . | .
Cc1cc(NC(=O)/C(C#N)=C/c2ccc(-c3cccc(C(F)(F)F)c3)o2)n(-c2ccccc2)n1 | 1% | 11% | -1% | ? | ?
C=CCN=c1scc(-c2ccco2)n1/N=C/c1ccc(O)c(O)c1O | 10µM* | 4% | -8% | ? | 9%
COc1ccc(C(C[N+](=O)[O-])c2c(-c3ccccc3)cc3ccccn23)cc1OC (stereo not drawn) | -12% | 9% | -13% | -28% | 0%
CCN(CC)c1ccc(/C=C(/C#N)C(=O)NCc2ccccc2)o1 | 1% | 32µM* | 7% | ? | ?
c1cnc2cc3c(cc2n1)[C@@H]1CNC[C@@H]3C1 | -1% | . | . | . | .
O=C(O)c1ccc(COc2ccc3c4c(c(=O)oc3c2)CCC4)o1 | 13µM* | 0% | 0% | -10% | 0%
COc1ccc(-n2c(C)cc(C3=NNC(=NC4CC4)SC3)c2C)cc1 | 0% | 32µM* | -23% | -12% | 3%
CCN(Cc1ccncc1)Cc1ccc2c(c1)CN(C(=O)c1ccc(OC)cc1)CCO2 | . | -1% | . | . | .
COc1ccc(OCC(=O)Nc2sc3c(c2C(=O)NCC2CCCO2)CCC3)cc1 (stereo not drawn) | 7% | 11µM* | 0% | -2% | 4%
CC1CN(Cc2cccn2-c2cccnc2)Cc2cc(Cl)ccc2O1 (stereo not drawn) | . | 2% | . | . | .

Screening results (PubChem)
